The results in this text go back to PubChem BioAssay.

The subject of test [1] is Human papillomavirus type 1a protein E7 (residues 44-93). In words: HPV1a E7 fragment binders on microarrays, primary screen, biochemical, small-molecule microarray, residues 44-93, 635 nm fluorescence (AID 1108).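 Note: E7 fragment applied at 1 µg/mL in TBST for 1 h at 4 C; score combines spot fluorescence with its signal to noise ratio.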 The conditions noted are these: small-molecule microarray binding, fluorescence 635 nm; higher = more signal.
A short description of test [2]: modulators of HCV replicon luciferase signal, primary screen, HCV replication inhibitor project, Huh7 cells, luciferase reporter (AID 1109).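 Note: huh7 hepatoma cells harbouring a luciferase neomycin HCV replicon reporter; luciferase luminescence as measure of HCV replicon replication; test concentration not given here.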 The conditions noted are these: 48 h, higher = more signal.
Test [3] has as its target Left-right determination factor 2 (Homo sapiens) (UniProt O00292). Briefly: LEFTY2 binders on small-molecule microarrays, primary screen, biochemical, small-molecule microarray, 635 nm fluorescence scan (AID 1110). Particulars: LEFTY2 binding, higher = more signal.
The target in test [4] is Calmodulin-1 (Homo sapiens) (UniProt P0DP23). Briefly: CALM1 binders on microarrays, EGTA buffer, profiling panel, biochemical, small-molecule microarray, Cy5-labelled CALM1 (AID 1111).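 Note: labelled calmodulin applied in Tris saline Tween buffer holding calcium plus EGTA and DTT.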 The conditions noted are these: Cy5-CALM1 binding fluorescence, higher = more signal.
For test [5] the target is unchanged. In words: calcium-bound CALM1 binders on microarrays, profiling panel, artefact control for SMM control-protein annotation, biochemical, small-molecule microarray, Cy5-labelled CALM1, plus calcium (AID 1112).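 Note: score merges spot fluorescence with signal to noise from triplicate slides.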 The conditions noted are these: Cy5-CALM1 binding fluorescence, higher = more signal.
Test [6] in a line: small-molecule microarray binders of probe aWnt5a, primary screen, biochemical, biotinylated probe, 635/667 nm fluorescence (AID 1113).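 Note: score merges 667 nm fluorescence intensity with signal-to-noise per printed feature.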 Particulars: higher = more signal.
Test [7] in a line: small-molecule microarray binders of probe aShh, primary screen, biochemical, biotinylated probe, 635/667 nm fluorescence (AID 1114).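 Note: probe is biotin-labelled aShh protein from a stem cell growth factor screen; measures binding of labelled protein to compounds printed on the slide; score merges feature fluorescence at 667 nm with signal-to-noise.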 The conditions noted are these: higher = more signal.
A short description of test [8]: small-molecule microarray binders of probe aNog, primary screen, biochemical, biotinylated probe, 635/667 nm fluorescence (AID 1115).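 Note: probe is biotinylated aNog protein used at 0.15 µg/mL for 1 h at 4 C; z-score combines 667 nm fluorescence of each spot with its signal to noise.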 The conditions noted are these: higher = more signal.
Test [9] concerns the target Torsin-1A-interacting protein 1 (Homo sapiens) (UniProt Q5JTV8). In words: LAP1 binders from COS7 cell lysate, primary screen, small-molecule microarray, 635/667 nm fluorescence (AID 1116). The conditions noted are these: COS7-hLAP1 lysate binding, 635 nm fluorescence, higher = more signal.
The target in test [10] is Alpha-bungarotoxin (Bungarus multicinctus) (UniProt P60615). Briefly: alpha-bungarotoxin binders on microarray, profiling panel, artefact control for SMM control protein annotation, biochemical, small-molecule microarray, Alexa647 label, 635/667 nm fluorescence (AID 1117). The conditions noted are these: alpha-BTX-A647 binding fluorescence, higher = more signal.
Chain of Alpha-bungarotoxin (Bungarus multicinctus) (P60615 whole entry, looked up): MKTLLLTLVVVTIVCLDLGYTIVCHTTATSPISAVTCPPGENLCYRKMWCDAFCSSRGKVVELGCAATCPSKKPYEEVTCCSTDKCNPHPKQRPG

Chain of Left-right determination factor 2 (Homo sapiens) (O00292 whole entry, looked up): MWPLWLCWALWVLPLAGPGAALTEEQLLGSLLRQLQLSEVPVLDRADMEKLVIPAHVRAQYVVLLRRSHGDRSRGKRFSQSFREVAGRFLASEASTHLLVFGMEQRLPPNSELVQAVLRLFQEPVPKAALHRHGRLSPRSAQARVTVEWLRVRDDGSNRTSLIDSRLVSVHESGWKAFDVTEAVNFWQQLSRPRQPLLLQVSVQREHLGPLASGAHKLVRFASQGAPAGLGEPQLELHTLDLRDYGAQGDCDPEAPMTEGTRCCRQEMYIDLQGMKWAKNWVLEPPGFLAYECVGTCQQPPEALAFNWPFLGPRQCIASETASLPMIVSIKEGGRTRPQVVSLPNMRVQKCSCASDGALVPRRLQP
Chain of Torsin-1A-interacting protein 1 (Homo sapiens) (Q5JTV8 whole entry, looked up): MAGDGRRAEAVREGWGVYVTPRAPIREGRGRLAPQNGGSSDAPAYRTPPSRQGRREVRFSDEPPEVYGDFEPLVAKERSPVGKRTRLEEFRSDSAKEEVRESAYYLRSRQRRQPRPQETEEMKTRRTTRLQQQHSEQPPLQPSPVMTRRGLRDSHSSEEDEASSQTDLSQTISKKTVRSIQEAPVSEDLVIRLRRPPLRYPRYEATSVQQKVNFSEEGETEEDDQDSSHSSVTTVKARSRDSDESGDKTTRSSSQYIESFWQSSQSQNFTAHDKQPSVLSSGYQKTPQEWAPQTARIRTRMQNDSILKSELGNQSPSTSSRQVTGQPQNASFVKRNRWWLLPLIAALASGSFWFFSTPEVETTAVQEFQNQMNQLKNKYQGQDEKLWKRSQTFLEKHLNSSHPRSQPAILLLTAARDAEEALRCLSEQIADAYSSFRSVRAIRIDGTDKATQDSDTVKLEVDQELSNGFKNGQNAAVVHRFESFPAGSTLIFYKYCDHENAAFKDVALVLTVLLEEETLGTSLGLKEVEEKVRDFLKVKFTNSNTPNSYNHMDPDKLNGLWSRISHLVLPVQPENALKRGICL

Consider `CSCC[C@@H]1NC(=O)CC=C[C@@H](C)COC(=O)[C@H](CCSC)NC(=O)CC=C[C@@H](C)COC1=O`, for which the composite z-score in [1] is -0.507; in test [3] it was 0.42; in test [4] it was -1.21; in test [5], -0.58; in [6], -0.168; in [7] it was 0.0756. Further, the composite z-score in test [8] was -0.255; in [9] it was -0.242; in [10] it was -0.222. In test [2], the z-score was -0.116.
With `CC(C)C[C@@H]1NC(=O)[C@H](CC(C)C)NC(=O)[C@@]23C(=O)N[C@@H](Cc4ccccc4)C2[C@H](C)[C@@]2(C)O[C@H]2C3/C=C/CC/C=C/CNC1=O` (stereo not given in full), the composite z-score in test [1] was 1.34; in test [3], 0.521; in test [4] it was 0.102; in test [5] it was -0.747; in test [6], -0.101; in [7], -0.221. Moreover, the composite z-score in test [8] is -0.261; in [9], 0.292; in test [10] it was 0.683. In test [2], the z-score is -1.24.
Regarding `COCCCNC(=O)[C@@H]1c2ccccc2C(=O)N(CC23CC4CC(CC(C4)C2)C3)[C@H]1c1ccc(CO)cc1`, the composite z-score is 0.666 in test [1]; -0.191 in [3]; 0.879 in test [4]; 0.803 in [5]; -0.0405 in test [6]; 0.778 in [7]. The figures for the composite z-score in test [8], in test [9] and in test [10] were 0.0051, 0.926 and 0.253, respectively. In addition, the z-score in test [2] is -1.57.
As to `CC/C=C/C(=O)N(C[C@@H]1CCCO1)[C@@H]1CC(C(=O)NCCO)=C[C@H](Oc2c(I)cc(CO)cc2OC)[C@H]1O`, the composite z-score was -0.2 in test [1]; 0.208 in [3]; -0.33 in test [4]; 0.0262 in [5]; 0.497 in [6]; 0.138 in test [7]. Moreover, the composite z-score in test [8] turned out to be 0.124; in [9] it was 0.371; in test [10], 0.515. The same molecule registered a z-score in test [2] of -0.277.
`O=C1C2C=CC(C(O)c3ccccc3)N(n3cnnc3)C2C(=O)N1Cc1ccccc1` (stereo not given): the composite z-score in test [1] was -0.447; in test [3] it was -0.237; in test [4] it was 0.206; in [5] it was -0.372; in [6] it was 0.0357; in test [7] it was -0.0594. For the same molecule, the figures for the composite z-score in test [8], in test [9] and in test [10] were 0.319, 0.327 and 0.449, respectively. This molecule also registered a z-score in test [2] of 0.573.
Take `Cc1ccc(S(=O)(=O)N[C@H]2COC(=O)CC=C[C@H](C)COC(=O)N[C@@H](C)C(=O)CC=C[C@@H]2C)cc1`: the composite z-score in test [1] was -0.417; in test [3] it was 1.05; in [4], -0.643; in [5], -1.39; in test [6], -0.1; in test [7], -0.0243. The composite z-score is -0.345 in test [8], 0.0478 in [9] and 0.0411 in test [10]. In [2], this molecule gave a z-score of -0.47.
For the molecule `COc1cc(CO)cc(I)c1O[C@H]1C=C(C(=O)NCCO)C[C@@H](NCCc2c[nH]c3ccccc23)[C@@H]1O`, the composite z-score in [1] is -0.552; in [3] it was 0.688; in test [4], 0.228; in test [5], -0.56; in test [6] it was -0.0032; in test [7], 0.116. Moreover, the composite z-score in [8] stood at 0.758; in [9], 0.762; in test [10] it was 0.988. For the same molecule, the z-score in test [2] was -2.76.
Regarding `NC(=O)NCC#Cc1ccc2c(c1)[C@]1(C(=O)N2)[C@H](C(N)=O)[C@H]2C(=O)O[C@H](c3ccccc3)[C@H](c3ccccc3)N2[C@@H]1c1ccccc1OCCO`, the composite z-score in [1] is 1.04; in test [3], 0.375; in test [4], 0.425; in test [5], 0.356; in [6], -0.124; in [7], -0.0793. Also, the composite z-score is 0.657 in [8], 0.808 in test [9] and 0.45 in [10]. In test [2], this molecule had a z-score of -0.771.
`CCC(=O)[C@]12O[C@@]3([C@@H]4C(=O)OCC[C@@H]41)N(CC)C(C)=C(C(=O)OC)[C@@H](c1ccccc1)N3C2=O`: the composite z-score in test [1] is -0.933; in [3], 0.594; in test [4], -0.42; in test [5], -0.382; in [6] it was -0.147; in [7], 0.227. Besides, the composite z-score in test [8] is -0.131; in test [9], -0.303; in test [10], 0.175. The molecule further yielded a z-score in test [2] of -0.206.
For `CC[C@H]1C2=C3C(CC[C@H]4C(OC)OC[C@](C)([C@@H]34)N(C(=O)OC(C)(C)C)C2)C(CO)C1CO` (stereo not given in full), the composite z-score in test [1] was 1.37; in test [3], 0.221; in test [4], 2.27; in test [5], 1.38; in test [6] it was 0.379; in test [7], -0.349. In addition, the composite z-score in [8] is -0.128; in test [9] it was 2.23; in test [10], 1.33. In addition, the z-score in test [2] is -0.996.
With `C[C@H]1NC(=O)[C@@H](C)NC(=O)[C@@]23C(=O)N[C@@H](Cc4ccccc4)C2[C@H](C)[C@@]2(C)O[C@H]2C3/C=C/C/C=C\CNC1=O` (stereo not given in full), the composite z-score is -0.569 in [1]; 0.182 in test [3]; -0.809 in test [4]; -1.32 in test [5]; -0.0758 in test [6]; -0.221 in test [7]. Also, the composite z-score was -0.0684 in [8], -0.485 in [9] and 0.393 in test [10]. For the same molecule, the z-score in test [2] was -0.175.
Regarding `C=CCOC(=O)[C@@H]1[C@H]2C(=O)O[C@H](c3ccccc3)[C@H](c3ccccc3)N2[C@H](c2ccc(OCCOC(=O)[C@H]3C[C@H]4C(=O)N[C@@H](CCCCNC(C)=O)C(=O)N4[C@H]3c3ccc(O)cc3)cc2)[C@@]12C(=O)Nc1ccc(I)cc12`, the composite z-score in [1] is 1.39; in test [3], 0.576; in test [4], 0.419; in test [5], 0.232; in test [6] it was -0.104; in [7] it was -0.232. For the same molecule, the values for the composite z-score in test [8], in [9] and in [10] were -0.0496, 0.818 and 1.07, respectively. For the same molecule, in test [2], the z-score was -1.66.
For the molecule `C=CCc1cccc([C@@H]2[C@@H](C)CC[C@H]3C(=O)N4[C@H](c5cccc(CC=C)c5)[C@@H](C)CC[C@H]4C(=O)N23)c1`, the composite z-score was 0.227 in [1]; 1.09 in test [3]; 0.254 in test [4]; -0.831 in test [5]; 0.0893 in test [6]; 0.0899 in test [7]. The results for the composite z-score in [8], in test [9] and in test [10] were -0.216, 0.373 and 1.88, respectively. In [2], this molecule showed a z-score of -3.5.
In the case of `O=C1C2C=CC(C(O)Cc3ccccc3)N(Nc3ccc([N+](=O)[O-])cc3)C2C(=O)N1c1ccccc1` (stereo not given), the composite z-score in test [1] was 0.508; in test [3] it was 0.0886; in [4] it was 0.417; in test [5], 0.426; in test [6], 0.159; in [7] it was 0.203. For the same molecule, the composite z-score in test [8] is 0.905; in test [9], 0.937; in test [10], 0.307. Also, in test [2], the z-score was -0.531.
With `COc1ccc([Si](C)(C)[C@@H]2[C@@H](CC(=O)N(CCO)Cc3ccccc3)O[C@]3(C(=O)N(Cc4cccc(N5CCC5=O)c4)c4ccccc43)[C@H]2C)cc1`, the composite z-score was 0.411 in test [1]; 0.571 in test [3]; -0.0736 in [4]; -0.322 in [5]; -0.0718 in [6]; -0.0709 in [7]. Also, the composite z-score is -0.411 in [8], 1.28 in test [9] and 0.508 in test [10]. This molecule also yielded a z-score in test [2] of -3.81.
`COCCOC(=O)N1C(=O)[C@@]2(c3cc(C#CC4=CCCCC4)ccc31)[C@H](C(=O)NC[C@H](O)c1ccccc1)[C@H]1C(=O)O[C@H](c3ccccc3)[C@H](c3ccccc3)N1[C@@H]2c1ccccc1OCCO`: the composite z-score stood at 0.453 in test [1]; 0.394 in [3]; 1.43 in test [4]; 0.635 in [5]; 0.0246 in [6]; 0.443 in test [7]. In addition, the composite z-score in test [8] was found to be 0.216; in [9], 0.814; in [10], 2.18. The z-score in [2] was -3.01.
In the case of `COc1ccc([Si](C)(C)[C@@H]2[C@@H](CCO)O[C@]3(C(=O)N(Cc4ccc(NC(=O)[C@H](C)O)cc4)c4ccccc43)[C@H]2C)cc1`, the composite z-score was 1.39 in test [1]; 0.0969 in test [3]; 0.805 in test [4]; -0.0051 in [5]; -0.12 in test [6]; -0.0626 in [7]. The composite z-score was determined as 0.0169 in test [8], 0.694 in [9] and 0.94 in [10]. The z-score in [2] is -5.23.
